High-throughput results: PubChem BioAssay, National Center for Advancing Translational Sciences (NCATS)
The list is not random: actives were taken first. Their share in the collection is about 2%.
Abeta yeast res: A-beta toxicity reversal in yeast; yeast expressing A-beta42, growth rescue, OD600, 48 h; response scale: 0% DMSO, 100% iron-clioquinol control; Potency, µM (series often up to 46.1 µM), usual class: activators; 410,000 compounds, 0.063% hits; AID 1347071; note: potency is the fitted concentration of half-maximal effect; nearly all actives have a fitted effect of over 55% in size
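Yeast A-beta toxicity model in growth medium with pinned compounds, 48 h at 30 C; growth read as absorbance at 600 nm. Normalized to FeCl3/clioquinol equimolar mix (positive) and DMSO (negative).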
FUS yeast rescue: FUS proteinopathy suppression in yeast; 390,000 compounds, 0.24% hits; S. cerevisiae FUS-expressing, growth rescue, OD600, 24 h; Potency, µM (titrated, usually from 76.6 µM), usual class: activators;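 note: potency is the fitted concentration of half-maximal effect; plate controls were DMSO vehicle for no effect and reference control for full effect; nearly all actives have a fitted effect of over 55% in size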
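Steps: raffinose overnight preculture; dilution to OD 0.005 in 2% galactose minimal medium; compound addition (concentration series); 24hr at 30C, 99% humidity; absorbance read at 600 nm.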
IDH1 R132H inh: human IDH1 R132H inhibition. O75874. IDH1-R132H enzyme, NADPH consumption, diaphorase/resazurin fluorescence. Potency, µM (series often up to 76.6 µM), without a hit: at the highest dose activity change, negative = inhibition, most hits filed as inhibitors. 390,000 compounds, 0.093% hits. AID 602179; note: potency is the fitted concentration of half-maximal effect; % is set by controls: 0 for no effect and ±100 for the full control effect; nearly all actives have a fitted effect of over 65% in size
Target sequence (O75874 whole entry R132H, stated change not applied): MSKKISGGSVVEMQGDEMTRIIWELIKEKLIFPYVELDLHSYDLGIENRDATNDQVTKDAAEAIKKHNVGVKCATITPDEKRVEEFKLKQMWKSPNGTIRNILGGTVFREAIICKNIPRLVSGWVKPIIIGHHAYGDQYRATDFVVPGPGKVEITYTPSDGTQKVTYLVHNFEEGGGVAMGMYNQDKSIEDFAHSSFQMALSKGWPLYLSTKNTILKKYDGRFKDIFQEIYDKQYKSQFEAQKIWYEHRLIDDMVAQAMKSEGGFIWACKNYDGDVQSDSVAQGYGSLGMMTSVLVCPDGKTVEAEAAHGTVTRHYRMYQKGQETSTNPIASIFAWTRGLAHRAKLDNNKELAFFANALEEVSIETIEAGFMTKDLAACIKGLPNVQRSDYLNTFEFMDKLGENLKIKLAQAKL
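IDH1-R132H (0.5 ug/mL) preincubated 30 min with compound, then NADPH (0.016 mM) and alpha-KG (2 mM) added; 80 min at RT, pH 7.5. Remaining NADPH coupled via diaphorase/resazurin to fluorescence (540/590 nm); concentration-response curves normalized to no-enzyme control.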
LDHA block: inhibitors of human lactate dehydrogenase A | purified LDHA, NADH/diaphorase-resazurin fluorescence; stronger effect = lower value | P00338 | AID 1347041 | activity change, % (values are at about 110 or 230 µM) | 480,000 compounds, 0.15% hits; in the data active = activity change below about -30%; inconclusive = mostly about -25% to -30%;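 note: plate controls were DMSO wells for no effect and wells without enzyme for full effect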
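Human LDH5 (2 nM) was incubated with 0.06 mM NADH and 0.2 mM pyruvate for 5 min at room temperature in Tris pH 7.4. Remaining NADH was coupled through diaphorase/resazurin, and resorufin fluorescence was read at 0 and 20 min.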
TDP43 rescue: rescues yeast growth from TDP-43 toxicity | TDP-43 expressing yeast growth rescue, BacTiter-Glo, 24 h | Potency, µM (highest dose often 46.1 µM), for inactives: at the top dose growth rescue (activation), most hits filed as activators | 410,000 compounds, 1.8% hits | AID 652104; note: potency is the fitted concentration of half-maximal effect; % of control where 0% means no effect; nearly all actives have a fitted effect of over 50% in size
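Growth rescue of TDP-43-toxic yeast measured as ATP luminescence (BacTiter-Glo). Cells grown to mid-log in raffinose, induced in galactose at OD600=0.02, exposed to compound 24 hr at 30 deg C.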
aSyn rescue: alpha-synuclein toxicity inhibition in yeast; Yeast expressing alpha-synuclein, growth rescue, BacTiter-Glo, 24 h; Potency, µM (titrated, usually from 46.1 µM), for the others: top-dose growth rescue (activation), most hits filed as activators; 370,000 compounds, 0.14% hits; note: potency is the fitted concentration of half-maximal effect; % of control where 0% means no effect; nearly all actives have a fitted effect of over 65% in size
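Readout is rescue of growth in alpha-synuclein-expressing yeast, so inhibitors of toxicity appear as activators. Growth after 24 hr at 30 deg C in galactose medium is quantified by luminescence.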
Numbers without * were called inactive; i = inactive; ? = inconclusive; / = not tested or not shown; ! = not active in a repeat; [ ] = another dose, or the depositor's remark. Unless noted, calls come from the whole dose curve; as a rule, active = well fitted curve in the direction sought with a large enough effect; inconclusive = small, poorly fitted or top-dose-only effect, or another doubt; inactive = no such curve, though single readings can be large; an effect the other way counts as inactive or inconclusive.

SMILES	Abeta yeast res	FUS yeast rescue	IDH1 R132H inh	LDHA block	TDP43 rescue	aSyn rescue
N/C(=N\OC(=O)C1CCCCC1)c1ccncc1	i	i	3%	-3	0%	-3%
COc1ccccc1Cc1c(C2CCCCC2)nc2ccc(Br)cn12	i	i	/	-2	13µM*	-2%
O=C(Nc1cccc(NC(=O)c2ccc(-c3ccc(Br)cc3)o2)c1)c1ccccc1	i	i	4%	-5	-6%	1%
Cc1ccc(C)c(N2CCN(C(=O)c3ccccc3Br)CC2)c1	i	i	-4%	-3	29%	16%
COc1ccc(-c2cccc(NS(=O)(=O)c3cc(C)c(Cl)cc3C)c2)nn1	i	?	0%	-2	18µM*	/
COC(=O)c1[nH]c2ccccc2c1NC(=O)CCC1CCCC1	/	/	/	3	/	/
Cc1cccc(Nc2nnc(SCC(=O)c3ccc(Br)s3)s2)c1C	?	i	-3%	-3	25µM*	21%
CCOc1cccc2cc(-c3nc(-c4ccccc4F)no3)c(=O)oc12	/	/	/	-35*	/	/
O=C(O)CN1CCOCC1	/	/	/	-1	/	/
COc1cc(OC)c(C(=O)/C=C/c2ccccc2)c(O)c1O	i	i	16%	-10	13µM*	7%
Fc1cc(COc2ccc(-c3nnco3)cc2)c2ncccc2c1	/	/	/	2	/	/
NNC(=O)c1ccc(COc2ccc3ccccc3c2)cc1	i	i	3%	-1	16µM*	-7%
O=C(O)c1ccc(Nc2ccc(F)c(F)c2)c([N+](=O)[O-])c1	i	i	15%	-9	11µM*	6%
COc1ccc(NC(=O)CC2C(=O)N(c3ccccc3)C(=O)N2CCC2=CCCCC2)cc1 (stereo not given)	i	i	-10%	-2	-1%	/
CCc1ccccc1N(C)C(=O)c1cn(-c2cccc(OC)c2)c(=O)c2ccccc12	i	i	-1%	-5	20µM*	/
Cn1nc(-c2ccccc2)c(C(=O)Nc2ccc(C(F)(F)F)cc2)c1Cl	i	i	-4%	-8	-2%	-7%
OCCCNC(=S)NCCc1ccccc1	/	/	/	-3	/	/
COc1cc(C(Nc2ccc3c(c2)OCO3)C(=O)NC2CCCCC2)cc(OC)c1OC (stereo not given)	i	18µM*	1%	21	-3%	0%
C=C(C)CNC(=S)NN=C1c2ccccc2-c2ccccc21	i	i	-1%	-8	8%	-3%
CCN1CCC(N(Cc2ccco2)C(=O)Nc2cc(Cl)ccc2C)CC1	/	/	/	6	/	/
CC1=CCC(/C=N/NC(N)=S)CC1 (stereo not given)	/	/	/	-3	/	/
CCCN(CCC)Cc1c(C)[nH]c2ccc(Br)cc2c1=O	/	/	/	-31*	/	/
Cc1cccc(C)c1NC(=O)c1ccc([N+](=O)[O-])s1	i	i	11%	0	11%	-1%
CCCCCCOc1ccc(/C=C(/C#N)C(=O)c2ccccc2)cc1	/	/	/	0	/	/
COc1ccc(NC(=O)C(c2ccc(C)cc2)N(C)C(=O)Cc2cccs2)cc1 (stereo not given)	?	i	9%	3	13µM*	12%
SMILES	Abeta yeast res	FUS yeast rescue	IDH1 R132H inh	LDHA block	TDP43 rescue	aSyn rescue
Cc1nc(-c2ccccc2)sc1CCNC(=O)c1ccco1	i	i	-12%	-2	18µM*	-14%
Cc1ccc(CNC(=O)Cn2c(=O)cc(-c3ccccc3)c3c(C)nn(C)c32)cc1	i	i	-3%	-5	22µM*	/
CCCCNC(=S)N1CCC(Cc2ccccc2)CC1	18µM*	i	9%	0	11%	-9%
COc1ccc(C(O)c2nc(-c3ccc(C)c(C)c3)cs2)cc1 (stereo not given)	i	i	/	-1	?	10µM*
O=C1c2ccccc2NC(c2ccccc2)N1Cc1ccccc1 (stereo not given)	i	i	4%	-2	16µM*	9%
O=C(Oc1ccc2ccc(O)cc2c1)c1ccccc1Cl	i	i	5%	-5	14µM*	-12%
CC(=O)Nc1cc(C(=O)NCc2ccccc2Cl)ccc1Sc1ccc(F)cc1	i	i	-2%	-6	22µM*	/
COc1ccc(CNC(=O)Nc2ccc(Cl)cc2C)cn1	/	/	/	-16	/	/
Cc1cccc(-c2nc(C)c(CCNC(=O)c3cccs3)s2)c1	i	i	-2%	3	16µM*	-22%
COC(=O)c1cccc(CN2C(=O)SC(Nc3ccc(C)cc3)C2=O)c1 (stereo not given)	?	i	1%	-5	22%	13%
O=C1C(Cl)=C(N2CCC(C(=O)O)CC2)C(=O)c2ccccc21	i	i	18%	10	18µM*	-1%
Cc1cnc(NC(=O)[C@H](C)N2C(=O)C3CCCCC3C2=O)s1 (stereo not given in full)	i	i	5%	3	-18%	-2%
O=C(Nc1nnc(-c2cccs2)o1)c1cccc(Oc2ccccc2)c1	i	i	-12%	-33*	4µM*	?
CC(C)C1C(=O)N(Cc2cn(CCC3OCCO3)nn2)CCS(=O)(=O)N1Cc1ccc(-c2ccc(Cl)cc2)cc1 (stereo not given)	i	?	-29%	-4	35µM*	?
O=C(c1cccc(S(=O)(=O)N2CCCCCC2)c1)N1CCN(c2ccccc2F)CC1	i	i	1%	-2	?	8%
Cn1cccc1/C=C(/C#N)C(N)=S	i	i	1%	-1	0%	-1%
Oc1ccc(N2CCN(c3nc(-c4cccnc4)nc4ccccc34)CC2)cc1	/	/	/	8	/	/
COC(=O)/C=C1\OC(C2CC2)c2ccccc21 (stereo not given)	i	i	/	6	28µM*	-9%
CN(/N=C/c1ccc([N+](=O)[O-])o1)c1ccccc1	i	i	0%	0	14µM*	6%
COc1ccc(C2=CC(=O)C[C@H](c3ccc4c(c3)OCO4)C2)cc1	i	i	6%	-2	11µM*	0%
Nc1c(S(=O)(=O)c2ccccc2)c2nc3ccccc3nc2n1/N=C/c1ccco1	i	i	-7%	12	5%	9%
COc1ccc2c(c1)-c1c(ssc1=S)C(C)(C)N2C(=O)CSC1=NCCS1	i	i	-4%	-8	?	7%
Cc1cc(C=O)c(C)n1-c1ccc(Cl)c(C(=O)O)c1	i	i	-7%	-4	-6%	-5%
O=C(C(=Cc1ccc(F)cc1)C(=O)c1ccccc1)c1ccccc1	i	i	/	5	3.5µM*	?
COc1ccc([C@H]2CC(=O)C=C(c3ccc(Cl)c(Cl)c3)C2)cc1	i	i	-13%	-9	?	12%
Cc1nc2ccccc2nc1SCC(=O)N1CCCC(C)C1 (stereo not given)	/	/	/	1	/	/
CCCCN(C)C(=O)c1cn(-c2cccc(OC)c2)c(=O)c2ccccc12	i	i	-8%	1	1%	0%
Cc1cc(C(=O)O)c2c(C(C)C)nn(-c3ccc(F)cc3)c2n1	/	/	/	-2	/	/
CCC(C)[C@H]1COCCS(=O)(=O)N1Cc1ccc(Br)cc1 (stereo not given in full)	i	i	13%	2	35µM*	11%
CCNc1nc(NCC)nc(SCCOC(=O)COc2ccc(Cl)cc2Cl)n1	i	i	-3%	1	?	-41%
